# Measurements: the supplement of paper PMC10681739
# Biological target: T1, ETS1 (UniProt P14921)
# T1 sequence: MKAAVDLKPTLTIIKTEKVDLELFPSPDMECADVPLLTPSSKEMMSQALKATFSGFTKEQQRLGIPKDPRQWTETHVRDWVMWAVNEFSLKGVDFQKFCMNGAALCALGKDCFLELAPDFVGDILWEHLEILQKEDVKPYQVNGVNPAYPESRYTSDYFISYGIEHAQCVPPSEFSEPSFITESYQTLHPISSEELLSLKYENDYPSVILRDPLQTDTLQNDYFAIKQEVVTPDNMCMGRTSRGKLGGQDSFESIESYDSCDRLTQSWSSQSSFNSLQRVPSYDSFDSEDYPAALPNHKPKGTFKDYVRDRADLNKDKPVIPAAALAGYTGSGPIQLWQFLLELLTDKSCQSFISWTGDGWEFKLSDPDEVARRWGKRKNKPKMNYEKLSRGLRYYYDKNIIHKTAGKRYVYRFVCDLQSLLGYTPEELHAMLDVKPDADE
# Experiment: ETS1 binding intensity (PBM fluorescence), ETS1 alone (arbitrary fluorescence units); higher = stronger binding
# Details: ETS1 concentration 1 nM; RUNX1 concentration 0 nM
# 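For RUNX1 binding intensity (PBM fluorescence), RUNX1 alone in this document: Full-length recombinant human RUNX1 bound to double-stranded 36-bp genomic probes on a high-density microarray, scored as Alexa488 fluorescence per spot via anti-RUNX1 antibody, median of four replicate spots.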
row,Sequence,ETS1 binding intensity
1,CGGGCTGGGAGGAAGTGATGGCTGACCACAGAGGAG,1130
2,TTACTGCCGGAACTTGGGACCTTTGTAACCACGTCT,524
3,GATACCTAGAAGCCAGGAAACCGCGAGCTGCAGTCC,1080
4,AGGTTTTGAAAGAGGAAACCACATACCCGAAAACCA,1120
5,AGGTCTCCGGAAGTGGGTCTGCGGCGCGCGGGATGC,6040
6,TGTCTTCAGGAAGTGTAGCAGGTGTTGAGGTCAAGC,900
7,GGGTGCAGACGGGAAGTTGCGGCTGCCAGCGAAGCT,1680
8,TCCCCTCTCCCCATCCGCCCGAGACCACAGCCACTC,592
9,TGGAACAATGCTGCTTCCTGTGGGTGTCCCCCGGCC,1140
10,TTTCTGAAACCCTCAGGATGTGGGTTTTCACACTGT,1310
11,CCGATGGCGGCGGAACTGTGGTCAGGGCTGCCCTGA,365
12,CTGAGACCTCGGGCAGGATGTGGCTTCCCCAGAGTT,4700
13,AGCCACATCCTGGACAAAAGCTGTGGTCTAGTAACC,430
14,GGACGCTTCCGGTGGAAGGGAGCTGTTGCGGGGCTT,1410
15,TGCAATCAGGAAGCCTGCCCCTCTAGAACCACAAAA,540
16,GCAAACAGCACATCCGGTGTGGTCGACGGGTCCTCC,5820
17,GTTGTGCTCTTTCCTGCTTCCCGCAGTTTTTTAGTT,626
18,GCAGCTCTGGCAGGATGCGGTTAAATATGTATCCAC,2010
19,GACAGAGGAAACTAGGTGTGACAACCACAAACAGCT,432
20,AGCACCCGGAAGTCGGAGCTGCGCACGCACCGCGGG,2180

row,Sequence,ETS1 binding intensity
1,GGGAGGTCACATCCTGCCCGCGGTCTCAGAAAAGCT,821
2,GAAGCGCTGGGCGGAAGTGGCTGTGGCTTTGCCCTT,9200
3,ACACAGGAAGCAAAAGTTAAGCTATAAAACCCGCAA,571
4,CCCTCACCCCAGCTTTCCTGTGGTTAACCAAACCCC,518
5,CCTCACAGGGACTTCCTTCCCCGCGGTTCAGGAATC,444
6,CACGCCTGCGGAAGATGAAAACCACACGTCATGCAG,448
7,TTGCACACGTGGGCGGGAAGTGGTTAAGCGGCCTCA,1020
8,ACTCACTTCCGTTTAGCTTATCAACCACCAAGAGAC,1020
9,TTAGCACATCCTGGGTACACAGACCACAGCCTCCTC,367
10,TTACAATCATTTCCTCTCTGTGGTTTGGTGACAAAT,722
11,GCCGGGCACTTCCTGTGGAGGCCGCAGCGGGTGCGC,1330
12,GCTAAGAGCAGGAAATGATCTGGGAACCACCATCAC,2690
13,GCTTCTTCAGCCACATCCTGACCACAGCCCAGATTC,496
14,TTAGGCTCATGGGAAATGTGGTTTCTAAATCGCGGG,494
15,GAGACACTCTGCTTCCTGCGGTGGAAGATTCAGTAT,473
16,TACCCCGCCGGAAGCCCCCTGCTCTGTGGGAACCGG,2480
17,ACATGGTCTCGCTTCCTGTTTACACCACAGAAAGCT,2820
18,TGTGATAAGGATGTTCGTGTGCCTTGTGGTCAGGTG,623
19,CACCGCCGGAGTCCCGGATGTGGTTGCTAGGGCAGC,5070
20,CTTCGACCCCGGAAGCGCTAACCACCCCGGGGGCCG,4160

# Biological target: RUNX1 (UniProt Q01196)
# Experiment: RUNX1 binding intensity (PBM fluorescence), RUNX1 alone (arbitrary fluorescence units); higher = stronger binding
# Details: RUNX1 concentration 2 nM; ETS1 concentration 0 nM
# Protocol: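 Cooperative gcPBM on 36-bp genomic probes with neighbouring ETS1 and RUNX1 sites. Recombinant human RUNX1 (2 nM) was incubated alone or with ETS1 (25 nM) and detected with anti-RUNX1 antibody plus Alexa488 secondary. Values are medians over 4 replicate spots; the RUNX1+ETS1 data were normalised to the RUNX1-only data. The probes sit in constant array flanks that are not printed.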
# Sequence of RUNX1 (Q01196 whole entry): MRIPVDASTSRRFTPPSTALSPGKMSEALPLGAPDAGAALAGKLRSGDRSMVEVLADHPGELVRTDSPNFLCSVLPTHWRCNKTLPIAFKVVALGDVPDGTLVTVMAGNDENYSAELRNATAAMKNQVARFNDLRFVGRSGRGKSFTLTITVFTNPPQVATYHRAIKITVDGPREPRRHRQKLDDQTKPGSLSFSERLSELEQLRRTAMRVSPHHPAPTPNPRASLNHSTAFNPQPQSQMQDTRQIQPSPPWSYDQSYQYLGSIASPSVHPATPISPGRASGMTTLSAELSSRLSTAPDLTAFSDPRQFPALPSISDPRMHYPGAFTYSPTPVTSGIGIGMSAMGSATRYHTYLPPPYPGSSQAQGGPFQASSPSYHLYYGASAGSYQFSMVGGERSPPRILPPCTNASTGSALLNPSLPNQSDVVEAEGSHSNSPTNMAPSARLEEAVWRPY
row,Sequence,RUNX1 binding intensity
1,CGGGCTGGGAGGAAGTGATGGCTGACCACAGAGGAG,1000
2,TTACTGCCGGAACTTGGGACCTTTGTAACCACGTCT,768
3,GATACCTAGAAGCCAGGAAACCGCGAGCTGCAGTCC,1190
4,AGGTTTTGAAAGAGGAAACCACATACCCGAAAACCA,1030
5,AGGTCTCCGGAAGTGGGTCTGCGGCGCGCGGGATGC,637
6,TGTCTTCAGGAAGTGTAGCAGGTGTTGAGGTCAAGC,703
7,GGGTGCAGACGGGAAGTTGCGGCTGCCAGCGAAGCT,741
8,TCCCCTCTCCCCATCCGCCCGAGACCACAGCCACTC,1340
9,TGGAACAATGCTGCTTCCTGTGGGTGTCCCCCGGCC,698
10,TTTCTGAAACCCTCAGGATGTGGGTTTTCACACTGT,800
11,CCGATGGCGGCGGAACTGTGGTCAGGGCTGCCCTGA,825
12,CTGAGACCTCGGGCAGGATGTGGCTTCCCCAGAGTT,684
13,AGCCACATCCTGGACAAAAGCTGTGGTCTAGTAACC,911
14,GGACGCTTCCGGTGGAAGGGAGCTGTTGCGGGGCTT,716
15,TGCAATCAGGAAGCCTGCCCCTCTAGAACCACAAAA,882
16,GCAAACAGCACATCCGGTGTGGTCGACGGGTCCTCC,728
17,GTTGTGCTCTTTCCTGCTTCCCGCAGTTTTTTAGTT,1470
18,GCAGCTCTGGCAGGATGCGGTTAAATATGTATCCAC,1920
19,GACAGAGGAAACTAGGTGTGACAACCACAAACAGCT,882
20,AGCACCCGGAAGTCGGAGCTGCGCACGCACCGCGGG,751

row,Sequence,RUNX1 binding intensity
1,GGGAGGTCACATCCTGCCCGCGGTCTCAGAAAAGCT,782
2,GAAGCGCTGGGCGGAAGTGGCTGTGGCTTTGCCCTT,735
3,ACACAGGAAGCAAAAGTTAAGCTATAAAACCCGCAA,969
4,CCCTCACCCCAGCTTTCCTGTGGTTAACCAAACCCC,7290
5,CCTCACAGGGACTTCCTTCCCCGCGGTTCAGGAATC,866
6,CACGCCTGCGGAAGATGAAAACCACACGTCATGCAG,960
7,TTGCACACGTGGGCGGGAAGTGGTTAAGCGGCCTCA,725
8,ACTCACTTCCGTTTAGCTTATCAACCACCAAGAGAC,1390
9,TTAGCACATCCTGGGTACACAGACCACAGCCTCCTC,972
10,TTACAATCATTTCCTCTCTGTGGTTTGGTGACAAAT,1620
11,GCCGGGCACTTCCTGTGGAGGCCGCAGCGGGTGCGC,709
12,GCTAAGAGCAGGAAATGATCTGGGAACCACCATCAC,719
13,GCTTCTTCAGCCACATCCTGACCACAGCCCAGATTC,2350
14,TTAGGCTCATGGGAAATGTGGTTTCTAAATCGCGGG,912
15,GAGACACTCTGCTTCCTGCGGTGGAAGATTCAGTAT,873
16,TACCCCGCCGGAAGCCCCCTGCTCTGTGGGAACCGG,894
17,ACATGGTCTCGCTTCCTGTTTACACCACAGAAAGCT,1040
18,TGTGATAAGGATGTTCGTGTGCCTTGTGGTCAGGTG,889
19,CACCGCCGGAGTCCCGGATGTGGTTGCTAGGGCAGC,767
20,CTTCGACCCCGGAAGCGCTAACCACCCCGGGGGCCG,797
